According to the supplement of paper PMC6555819:

What was measured:
Assay in all cases: PBM binding z-score (relative to random genomic background probes); higher = stronger binding; sequences stand for … in GC…GCGATTGACAGCGTAGAATGAAGG
[1] = system: FXR:RXRa (NR concentration 270 nM, RXRa partner concentration 90 nM)
Summary of the method: (§1)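 Ligand-free nuclear receptor dimers were applied to custom Agilent 4×180K protein-binding microarrays whose double-stranded probes carried direct-repeat seeds, single-nucleotide variants, half-site ablations and random human genomic background sequences in 34-nt variable regions. Incubation lasted 1 h. Binding z-scores were computed against the random background probes from regression-normalized fluorescence.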

[2] = system: LXRa:RXRa (NR concentration 270 nM, RXRa partner concentration 90 nM)
Summary of the method: as §1

[3] = system: LXRa homodimer (NR concentration 270 nM)
Summary of the method: as §1

[4] = system: LXRb:RXRa (NR concentration 270 nM, RXRa partner concentration 90 nM)
Summary of the method: as §1

[5] = system: LXRb homodimer (NR concentration 270 nM)
Summary of the method: as §1

[6] = system: PPARa:RXRa (NR concentration 270 nM, RXRa partner concentration 90 nM)
Summary of the method: as §1

[7] = system: PPARg:RXRa (NR concentration 180 nM, RXRa partner concentration 90 nM)
Summary of the method: as §1

[8] = system: PPARg:RXRa 270nM:90nM, anti-RXR (NR concentration 270 nM, RXRa partner concentration 90 nM)
Summary of the method: as §1

[9] = system: PPARg:RXRa 30nM:10nM, anti-RXR (NR concentration 30 nM, RXRa partner concentration 10 nM)
Summary of the method: as §1

[10] = system: PPARg:RXRa 90nM:30nM, anti-RXR (NR concentration 90 nM, RXRa partner concentration 30 nM)
Summary of the method: as §1

[11] = system: PPARg:RXRa DBDmut IVT, anti-RXR (DBD mutation: RXRa K156A/R161A, NR concentration 270 nM, RXRa partner concentration 90 nM)
Summary of the method: as §1

[12] = system: PPARg:RXRa IVT, anti-PPARg (NR concentration 270 nM, RXRa partner concentration 90 nM)
Summary of the method: as §1

[13] = system: PPARg DBDmut:RXRa IVT, anti-PPARg (DBD mutation: PPARg1 K132A/R137A, NR concentration 270 nM, RXRa partner concentration 90 nM)
Summary of the method: as §1

[14] = system: PPARg DBDmut IVT, anti-PPARg (DBD mutation: PPARg1 K132A/R137A, NR concentration 270 nM)
Summary of the method: as §1

[15] = system: PPARg homodimer (NR concentration 180 nM)
Summary of the method: as §1

[16] = system: PXR:RXRa (NR concentration 270 nM, RXRa partner concentration 90 nM)
Summary of the method: as §1

[17] = system: PXR homodimer (NR concentration 270 nM)
Summary of the method: as §1

[18] = system: RARa:RXR (NR concentration 270 nM, RXRa partner concentration 90 nM)
Summary of the method: as §1

[19] = system: RARa homodimer (NR concentration 270 nM)
Summary of the method: as §1

[20] = system: RARb:RXRa (NR concentration 270 nM, RXRa partner concentration 90 nM)
Summary of the method: as §1

Sequence	PBM binding z-score [1]	PBM binding z-score [2]	PBM binding z-score [3]	PBM binding z-score [4]	PBM binding z-score [5]	PBM binding z-score [6]	PBM binding z-score [7]	PBM binding z-score [8]	PBM binding z-score [9]	PBM binding z-score [10]	PBM binding z-score [11]	PBM binding z-score [12]	PBM binding z-score [13]	PBM binding z-score [14]	PBM binding z-score [15]	PBM binding z-score [16]	PBM binding z-score [17]	PBM binding z-score [18]	PBM binding z-score [19]	PBM binding z-score [20]
ATCTCTAGGTAACAAGTTCAGTGATAGAGAGGAC	0.623	0.613	0.594	0.524	1.01	1.34	1.67	1.87	1.19	1.53	3.07	2.7	1.93	1.91	1.18	1.7	1.97	0.777	1.13	1.69
CCTAGCAGGCCAATCTGGGTCATTCAAGGCTTGA	1.16	1.52	-0.318	0.813	-1.03	2.54	1.18	1.73	-0.272	0.958	3.81	4.05	-1.11	-0.944	0.0423	1.63	-0.53	1.04	-0.337	1.17
CCTACTGGGCCATCAGATCATTGATATCAACGTT	-0.345	-0.391	-0.0851	-0.263	-0.349	0.662	1.01	1.49	0.163	1.28	4.57	3.97	0.261	0.0377	-0.139	-0.487	-0.238	-0.391	0.289	0.228
CGAACTAGGTCATCCATGACAGTGAATACATTGA	3.96	2.2	0.578	2.07	0.325	5.09	7.88	6.33	4.18	5.8	8.18	8.57	4.46	1.2	1.67	1.53	0.0131	2.26	0.371	3.98
ACTATTAGTTGACTTAGGGAAACCGATACGACGC	0.197	0.155	0.512	0.0262	0.742	-0.255	0.843	0.171	0.193	0.259	0.323	0.25	1.26	1.45	0.412	-0.145	0.319	0.0911	0.75	0.0734
CCTACTGGGCCATTCATAGGTCATTGATCATATG	0.867	2.17	3.55	2	-0.0981	2.64	1.49	1.93	0.277	1.06	4.46	3.82	0.954	-0.204	1.33	1.8	0.411	2.11	0.376	1.88
AATACAGGGTCATCGTAGACCAGAGTACGCACAG	7.48	5.86	2.19	4.4	1.2	5.84	6.79	6.17	2.73	4.84	3.19	4.37	1.62	0.874	2.94	4.27	0.967	5.09	1.49	4.3
ATACCAAGGTGATCGTGAGGTCGGTGATACTAAC	0.882	0.302	0.1	0.211	-0.161	0.78	0.426	-0.213	-0.123	-0.222	0.199	1.12	-0.398	0.469	0.85	0.944	0.32	0.998	0.866	1.11
CCGACGGGGGCATAAGGTTACCATAAGCCAGCCC	3.27	4.13	0.249	4.27	3.6	3.87	2.48	3.54	1.17	2.82	1.29	2.29	0.647	0.997	1.67	2.75	0.496	3.93	0.379	2.86
CCTGCTAGGTCAACGGTCAGCTAAAGCAGCTCGC	4.13	3.09	0.58	2.17	0.4	4	6.12	6.08	3.98	6.08	4.82	4.76	0.645	-0.543	2.2	1.8	-0.372	2.89	0.262	4.45
CCGACTGGGGCAGAACGGTTACCATACCATCCGG	-0.431	-0.676	-0.691	-0.711	-1.24	-0.574	0.748	-0.447	-0.36	-1.03	1.2	0.551	-1.28	-1.18	-0.513	-0.96	-0.492	-0.872	-0.367	0.227
TCATATAGGTAAATGCTAGGTGAAACTCCGATCT	1	0.883	0.327	0.756	-0.00744	1.4	0.976	2.12	4.01	2.96	4.38	2.75	0.957	1.1	0.711	0.57	0.499	0.959	0.953	0.548
GCATATAGGTAATACAAGGTGAGAGTCCGATTGT	0.288	0.937	-0.139	0.0719	-0.459	0.92	1.14	1.19	0.605	0.684	4.28	3.14	1.33	0.73	0.397	0.114	0.184	1.59	0.608	0.335
GCTTGTAGATCATGGTTAAGAAAGACTAAGCTAA	-0.444	-0.5	-0.382	-0.729	-0.647	-0.285	-0.054	0.171	-0.126	-0.187	0.856	0.283	0.687	-0.0333	0.17	-0.334	-0.29	-0.161	-0.00288	-0.371
